High-throughput results: PubChem BioAssay, The Scripps Research Institute Molecular Screening Center
M1 PAM parental: counter-screen for M1 PAMs: effect in parental CHO-K1 cells. AID 602247. ATP EC20, Fluo-8 calcium fluorescence; 0% at ATP EC20, 100% at ATP max. actives 0.02% (n = 360,000). activation, % at 3 µM;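 active = activation above the run cutoff, the mean activation of all test compounds plus 3 SD, cut at about 40% in these data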;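 note: peak over basal fluorescence ratio in a 140 s read after ATP addition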
CHRM1 agonist: agonists of human M1 muscarinic receptor. P11229. CHO-K1 hM1, Fluo-8 calcium fluorescence, agonist mode; 0% DMSO, 100% acetylcholine EC100. AID 588814. activation, % at 3 µM. actives 0.33% (n = 360,000);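 active = activation above the run's mean compound activation plus 3 SD, cut at about 16% in these data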;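 note: peak over basal fluorescence ratio within a 140 s kinetic read after compound addition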
Target sequence (P11229 whole entry, looked up): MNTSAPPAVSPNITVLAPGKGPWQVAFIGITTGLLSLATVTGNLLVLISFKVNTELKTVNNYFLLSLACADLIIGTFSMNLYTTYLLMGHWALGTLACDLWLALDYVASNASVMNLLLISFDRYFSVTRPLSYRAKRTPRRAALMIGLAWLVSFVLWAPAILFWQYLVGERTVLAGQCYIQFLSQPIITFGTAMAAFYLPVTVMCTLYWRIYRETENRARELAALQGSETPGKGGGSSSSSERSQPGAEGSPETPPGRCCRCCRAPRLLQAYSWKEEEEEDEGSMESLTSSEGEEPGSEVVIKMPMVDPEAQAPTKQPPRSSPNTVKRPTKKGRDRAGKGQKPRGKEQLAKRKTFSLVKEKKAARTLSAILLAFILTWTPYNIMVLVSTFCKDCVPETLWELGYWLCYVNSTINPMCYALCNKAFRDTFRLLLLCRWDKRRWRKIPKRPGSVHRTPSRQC
CHRM1 PAM: human CHRM1 positive allosteric modulation; P11229; CHO-K1 hM1, Fluo-8 calcium fluorescence, ACh EC20; 0% = ACh EC20, 100% = maximal ACh; activation, % at 3 µM; actives 0.088% (n = 360,000); AID 588819; in the data active = activation above about 19%, passing the limit was not always enough
CHRM1 antagonist: blocks human M1 muscarinic receptor | P11229 | CHO-K1 hM1, Fluo-8 calcium fluorescence, ACh EC80 antagonist | inhibition, % at 3 µM | actives 1.3% (n = 360,000) | AID 588852;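 active = percent inhibition above its own plate's cutoff, namely the mean of that plate's compound wells plus 3 SD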;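 note: peak over basal fluorescence ratio during 140 s after agonist addition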
CHO-K1 Ca antag: counter-screen for M1 antagonists: effect in parental CHO-K1 cells. actives 0.6% (n = 360,000). AID 602250. inhibition, % at 3 µM. ATP-induced calcium, Fluo-8 fluorescence;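 active = inhibition above a per-plate cutoff, the plate's mean sample inhibition plus 3 SD, cut at about 24% in these data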
M1 ag parental: M1 agonist counterscreen hit in parental CHO-K1 cells; Fluo-8 calcium fluorescence; scaled to maximal ATP response, vehicle zero; activation, % at 3 µM; actives 0.48% (n = 360,000); in the data active = activation above about 15%;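 note: untransfected CHO-K1 host cells lacking M1 receptor as counterscreen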
Each line names hits and unclear results; the compound was inactive in the other large screens. Only some compounds are listed: those with a hit (about 2.3% of all), similar ones and a draw of the others.

Cc1ccc(/C=C/C(=O)NCCCn2ccnc2)cc1	M1 ag parental 17.8
CC(=O)N1CC(=O)N=C1SCC(=O)Nc1nc(-c2ccccc2)c(-c2ccccc2)s1	none
CCn1c(NCc2ccco2)nc2ccccc21	none
CC(C)CC1Nc2ncnc(N3CCN(c4ccccc4)CC3)c2N(Cc2ccc(Cl)cc2)C1=O (stereo not given)	none
O=C(Cn1cnc2ccccc21)N/N=C/c1ccccc1	M1 ag parental 17
NC1=NC(=O)/C(=C/c2cn(Cc3ccccc3)c3ccccc23)S1	none
Oc1ccc(Br)cc1-c1cc(-c2ccccc2F)[nH]n1	CHO-K1 Ca antag 26
CC1=CC(C)(C)N(C(=O)c2ccc(F)cc2)c2cc3c(cc21)OCO3	CHRM1 agonist 18
COc1ccc(Cc2nnc(NC(=O)c3ccccc3Cl)s2)cc1OC	M1 ag parental 22
O=C(Nn1cnnc1)c1cc(Br)ccc1Cl	none
OC1(c2ccc(Br)cc2)CCN(Cc2cccc(Br)c2)CC1	CHRM1 antagonist 35
Cc1cccc2cc3c(N)c(C(=O)Nc4ccc(N5CCOCC5)cc4)sc3nc12	none
COc1ccc(CCNS(=O)(=O)c2ccc3c(c2)oc(=O)n3C)cc1OC	none
O=C1c2[nH]c3ccccc3c2CC1N1C(=O)c2ccccc2C1=O (stereo not given)	none
Cc1ccc(C)n1-c1ccc(C(=O)NN)cc1	none
COC(=O)c1ccc(CN2CCCC(CO)(Cc3ccc(F)cc3F)C2)cc1 (stereo not given)	CHRM1 antagonist 47.7
CCOc1ccc(N2CC(C(=O)Nc3nnc(CC)s3)CC2=O)cc1 (stereo not given)	CHRM1 PAM 28
COC(=O)CCC(NS(=O)(=O)OCC(Cl)(Cl)Cl)c1ccccc1 (stereo not given)	none
CCCCn1nnnc1C(CC)N1CCN(C/C=C/c2ccccc2)CC1 (stereo not given)	none
CCCCCCCCCCCCCCC[C@@H](O)[C@@H](N)CO	none
O=C(Nc1ccccc1)Nc1nc(-c2ccc(F)c(F)c2)cs1	M1 ag parental 16
CCOCC(=O)N1CCCC(C(=O)OCC)C1 (stereo not given)	CHRM1 antagonist 101
CCC(c1nnnn1C(C)(C)C)N1CCN(C/C=C/c2ccccc2)CC1 (stereo not given)	none
COc1ccc(NC(=O)Nc2cccc3c2O[C@H](CN(C)C(=O)Nc2ccc4c(c2)OCO4)[C@@H](C)CN([C@H](C)CO)C3=O)cc1	CHRM1 antagonist 33.3
C(=N\N1CCN(C(c2ccccc2)c2ccccc2)CC1)/c1ccc2c(c1)OCO2	CHO-K1 Ca antag 24
COc1ccc(NC(=O)c2cc3c(s2)CCC(C)C3)cc1S(=O)(=O)N1CCOCC1 (stereo not given)	CHO-K1 Ca antag 25
Cc1ccc(CNC(=O)c2cc3c(=O)n(C)c4ccccc4c3n2C)o1	CHO-K1 Ca antag 23.8
COCC1CCN(C(=O)c2cc(COc3cccc4cnccc34)on2)CC1	none
O=C(Nc1ncccc1O)c1cccc(S(=O)(=O)N2CCCC2)c1	CHO-K1 Ca antag 26
COc1cccc(NC(=O)Cn2c(=O)n(CCC(=O)NC3CCN(Cc4ccccc4)CC3)c(=O)c3ccccc32)c1	none
C[C@@H]1CN([C@@H](C)CO)C(=O)c2cc(Br)cnc2O[C@H]1CN(C)C(=O)CCN1CCCCC1	none
O=C1/C(=C\c2cccnc2)Sc2ccccc21	CHRM1 agonist 19
COC(=O)c1cc(OC)c(OC)cc1NC(=O)c1ccc(OC)cc1	CHO-K1 Ca antag 26, M1 ag parental 20
O=[N+]([O-])c1ccc(/C=C/C2=NN(c3ccccc3)C(c3ccco3)C2)o1 (stereo not given)	CHRM1 agonist 66.2, CHRM1 antagonist 60.0, CHO-K1 Ca antag 39.0, M1 ag parental 38.4
Cn1ncc([N+](=O)[O-])c1C(=O)Nc1ccccc1C#N	none
O=C(NCCCNC(=O)c1c(F)cccc1F)c1c(F)cccc1F	none
CC(C)(C)OC(=O)N1CCC(NC(=O)c2nc[nH]c2C(=O)NCc2ccccc2)CC1	none
CN1CCCC(OC(=O)c2ccc(Cl)cc2)C1 (stereo not given)	none
O=C(CCN1CCN(CCO)CC1)Nc1ccc(OCc2ccccc2)cc1	none
Cc1sc2ncnc(N3CCC(C(=O)NNC(=O)COc4ccccc4Cl)CC3)c2c1C	CHRM1 antagonist 32
CC(C)(C)C1CCC(CN2C(Nc3ccccc3)=NC[C@@H]2Cc2ccccc2)CC1 (stereo not given in full)	CHRM1 antagonist 65.1, M1 ag parental 16.6
C=CCNC(=S)Nc1cccc2ccccc12	none
CC1CCN(c2nc3ccccc3n2CC(=O)c2ccccc2)CC1	CHRM1 antagonist 66.9
COC(=O)COc1ccc(S(=O)(=O)Nc2ccc3c(c2)OCCO3)cc1C	none
C/C(Cn1cnc([N+](=O)[O-])n1)=N\NC(=O)c1ccc(O)cc1O	none
Cc1ccc(CN2CCC(C)(Oc3ccc(Cl)cc3)C2)cc1 (stereo not given)	none
COc1cccc(-n2c(SCC(=O)O)nnc2-c2cccnc2)c1	CHRM1 antagonist 23
O=C1CN(C(=O)c2ccccc2)C(c2ccccc2)c2cc(F)ccc2N1 (stereo not given)	none
CC(C)(C)C(=O)NC(=S)Nc1sc2c(c1C(N)=O)CCC2	none
CC(=O)c1ccc(NC(=O)CSc2nc(=O)n3cccc(C)c3n2)cc1	CHO-K1 Ca antag 44.0
COC(=O)c1ccccc1-c1c2ccc(=N)cc-2oc2cc(N)ccc12	CHRM1 agonist 890.2, CHRM1 antagonist 101.9, CHO-K1 Ca antag 88.3, M1 ag parental 678.1
O=C(O)c1ccc(-c2nc3ccccc3s2)o1	none
Cc1ccc(Cl)c(NC(=O)COC(=O)c2nn(-c3ccccc3)cc2O)c1Cl	none
O=C(NCCN1C(=O)S/C(=C\c2ccccc2)C1=O)c1cc(S(=O)(=O)N2CCOCC2)c(Cl)cc1Cl	CHRM1 antagonist 43, M1 ag parental 15
COc1ccc(C)cc1N(C(=O)c1snc(C(N)=O)c1N)C(C(=O)NC1CCCCC1)c1ccc(C)o1 (stereo not given)	none
